Sampled rows, rich in hits. Any-hit rate of the full collection: about 12%.
Shiga inhibitor – A qHTS for Small Molecule Inhibitors of Shiga Toxin; Vero cells, Shiga toxin protein synthesis inhibition reporter; inhibition, % at 38.7 µM; actives 9.2% (n = 290,000); in the data active means inhibition mostly above about 28%, no sharp cut-off; inactive means mostly below about 43%; further: 0% is about no effect
MARV entry inh – qHTS for inhibitors of binding or entry into cells for Marburg Virus | Marburg virus pseudotyped entry inhibition, cell reporter | Potency, µM (titrated, usually from 37.8 µM), inactives show at the top dose activity change, negative = inhibition, usual class: inhibitors | actives 1.8% (n = 300,000); calls by dose curve; tested in HEK293 cells; further: potency means the concentration at half of the fitted maximal effect; on the % scale 0 is the no-effect control and ±100 the full control effect
LASV entry inh – qHTS for Inhibitors of binding or entry into cells for Lassa Virus. Lassa virus pseudotype entry inhibition, cell reporter. Potency, µM (titrated, usually from 37.9 µM), inactives show at the highest dose activity change, negative = inhibition, usual class: inhibitors. actives 1.2% (n = 300,000). AID 540256, 2011; calls by dose curve; tested in HEK293 cells; further: potency means the concentration at half of the fitted maximal effect; on the % scale 0 is the no-effect control and ±100 the full control effect; nearly all actives have a fitted effect of over 50% in size
CHX counter – Cycloheximide Counterscreen for Small Molecule Inhibitors of Shiga Toxin. cell reporter, cycloheximide protein synthesis inhibition counterscreen. max response, %. actives 12% (n = 300,000); in the data active means max response mostly above about 13%, no sharp cut-off; inactive means mostly below about 14%; further: read at 38.3 µM for the half of the compounds with a filed dose; 0% is about no effect
The depositor's hits bear a star; ? = inconclusive; / = no result shown; + = active, no number; ! = a repeat was not active; [ ] = another dose, or the depositor's remark.

SMILES	Shiga inhibitor	MARV entry inh	LASV entry inh	CHX counter
COc1ccc(-c2nc3cc([N+](=O)[O-])ccc3o2)cc1	99*	16%[46.1 µM]	/	40*
O=C(NCc1ccccn1)C(F)(F)C(F)(F)C(=O)NCc1ccccn1	-7	5%	-14%	-4
COc1ccc(C(=O)NCCCN=C2NS(=O)(=O)c3ccccc32)cc1	-4	?	5%	-1
O=C1c2ccccc2S(=O)(=O)N1CCOc1ccc(F)cc1	55	4%	8%	21*
CC(c1ccccc1)n1c(Cn2ncc3ccccc3c2=O)n[nH]c1=S (stereo unspecified)	-3	/	/	0
COc1ccc2oc(=O)c(C(=O)OCc3ccccc3)cc2c1	36	/	/	23*
Cc1cc(NC2CCCC2)n2ncc(-c3ccccc3)c2n1	17	?	?	23*
CCOc1cc(/C=C(\C#N)C(=O)Nc2ccc(C)cc2)ccc1OCc1cc(=O)n2nc(CC)sc2n1	/	-8%[46.1 µM]	-25%[46.1 µM]	/
COc1ccc(CNc2nc3ccccc3s2)cc1OC	66*	?	-20%[46.1 µM]	45*
c1coc(-c2ccnc(-c3ccncc3)n2)c1	15	?	10%[46.1 µM]	11
O=C(Nc1ccc(OCc2ccccc2)cc1)c1cccnc1	41*	5%	16%	20*
Cc1ccc(NC(=O)CC2=NC(=O)C(CC(=O)Nc3ccccc3F)S2)cc1 (stereo unspecified)	90*	/	/	22*
NCC(=O)N[C@@H](CCCN=C(N)N)C(=O)NCC(=O)N[C@@H](CC(=O)O)C(=O)N[C@@H](CO)C(=O)O	16	/	/	-4
C[C@H](O)c1[nH]c2cc(F)ccc2c1[C@H](C)O	-1	/	/	1
O=C(O)c1cc(NC(=O)c2ccccc2[N+](=O)[O-])ccc1O	-6	8%[46.1 µM]	0%	-5
Cc1cc(-c2ccc(Br)cc2)n[nH]1	82*	?	25%[46.1 µM]	31*
COc1ccc(C=O)cc1COc1ccc(F)cc1F	20	0%	-1%	5
Cc1cc(Cl)ccc1NC(=O)COC(=O)c1cc([N+](=O)[O-])ccc1N1CCOCC1	/	?	-1%	/
C=CCNC(=S)/N=c1/ccccn1C	-7	4%	1%	1
COc1ccc(C(=O)N[C@H](C(=O)Nc2nc3c(s2)CCCC3)C(C)C)cc1	79*	2%	?	59*
O=C(CSc1nnc(COc2ccccc2)n1Cc1ccco1)c1ccc(F)cc1	26	0%	9%	37*
Cc1cc(C)c(C#N)c(SCc2ccccc2[N+](=O)[O-])n1	-8	-7%	0%	0
CCC(NC(=O)Nc1nnc(C(F)(F)F)s1)(C(F)(F)F)C(F)(F)F	-8	2.5µM*	7.1µM*	1
O=C(N/N=C/c1cc(Cl)cc([N+](=O)[O-])c1O)c1ccc2c(c1)OCO2	23	/	/	3
NC(=O)C1(N2CCCCC2)CCN(C(=S)Nc2ccc(S(N)(=O)=O)cc2)CC1	-2	/	/	-2
SMILES	Shiga inhibitor	MARV entry inh	LASV entry inh	CHX counter
Nc1ccc(/C=C/C(=O)c2cccs2)cc1	68*	?	13%	40*
O=[N+]([O-])c1ccccc1N/N=C/c1ccc2c(c1)OCO2	68*	?	-29%	40*
CC(C)CC(=O)NC(=S)Nc1ccc(N2CCN(C(=O)c3cccs3)CC2)cc1	13	?	5.6µM*	-2
COc1ccc(C(=O)Nc2nnc(C(F)(F)F)s2)cc1	98*	?	6%	27*
Cc1cc(C(=O)COc2ccc([N+](=O)[O-])cc2)c(C)n1C1CC1	36*	16%[46.1 µM]	16%	16*
Cc1nn(Cc2ccccc2Cl)c(C)c1NC(=O)c1noc2c1CCCCC2	4	?	?	21*
CCn1c(NCc2ccccn2)nc2ccccc21	21	-4%	10%	21*
CCOC(=O)C1=C(C)NC(C)=C(C(=O)OCC)C1/C=C/c1ccccc1	9	?	8%	2
Cc1ccc(-n2ncc3ccccc3c2=O)cc1Cl	114*	/	/	38*
Cc1ccc2occ(CN3CCN(Cc4ccccc4)CC3)c(=O)c2c1	61*	3%	/	42*
O=S(=O)(c1ccc(-c2cnc(C3CC3)o2)cc1)N1CCN(c2ccc(F)cc2)CC1	/	/	7.9µM*	/
Cc1ccc(C(=O)OC(C)CN2CCN(C)CC2)cc1 (stereo unspecified)	48*	18%[46.1 µM]	19%	17*
Cc1cc(C(=O)Nc2ccc(Cl)cc2)c2c(C)nn(-c3ccccc3)c2n1	/	/	-8%[46.1 µM]	/
CC1CCN(S(=O)(=O)c2ccc3c(c2)N(CC(=O)NCCCN2CCCCC2)C(=O)CS3)CC1	13	/	10%[46.1 µM]	-2
Cc1ccc(NC(=O)C(CC(C)C)N2Cc3ccccc3C2=O)cc1F (stereo unspecified)	/	/	13%[46.1 µM]	/
CCOc1ccc(NC(=O)c2ccc(NC(=O)c3ccc(NC(N)=O)cc3)cc2)cc1	/	-4%[46.1 µM]	8%[46.1 µM]	/
Cc1cccc(N2CCN(C(=O)c3ccc(Cl)c(NC4=NC5CS(=O)(=O)CC5S4)c3)CC2C)c1 (stereo unspecified)	-8	/	/	-3
O=C(N/N=C\c1cn[nH]c1-c1ccccc1)c1cccnc1	-7	-7%	-7%	2
CCn1c(C)c(C)c2cc(C(=O)NCCc3ccc(C)cc3)ccc21	/	/	-9%[46.1 µM]	/
C=C(C)COc1ccc(-c2ncncc2-c2ccccc2)c(O)c1	2	-2%[46.1 µM]	0%[46.1 µM]	-5
Cc1cccc(OCc2ccc(C(=O)N3CCOCC3)o2)c1	7	-4%[46.1 µM]	5%	5
Cc1cc(Cl)ccc1OCc1nnc(-c2ccccc2C)o1	/	23%	16%[46.1 µM]	/
Cc1ccnc(N(C(=O)Nc2ccccc2)C2=NCC(C)(C)S2)c1	59*	5%[46.1 µM]	?	43*
O=C(Nc1cccc(-c2nc3ccccc3s2)c1)c1cccs1	10	?	2%	12
C=CCNc1ncnc2c1ncn2C1OC(CO)C(O)C1O (stereo unspecified)	-12	14µM*	?	-3
SMILES	Shiga inhibitor	MARV entry inh	LASV entry inh	CHX counter
CCOC(=O)C(Nc1ccc2ccccc2c1)C(=O)OCC	80*	13%	0%	74*
Cn1cccc1/C=N/NC(=O)CSc1nc2ccccc2[nH]1	22	-30%	7%	20*
CCN(CC)c1ccc(/C=N/NC(=O)c2ccc(Br)o2)cc1	38*	?	?	33*
COc1ccc(N/N=C(/N=Nc2nc(C)cc(=O)[nH]2)c2ccccc2)cc1	91*	4.5µM*	5µM*	62*
CCOc1ccc2oc(C(=O)Nc3ccc(N4CCOCC4)cc3)c(C)c2c1	-4	-4%[46.1 µM]	-1%	0
Cc1nc2cc3nc(C)sc3cc2s1	109*	?	19%	36*
CCCc1nn2c(=O)cc(CSCC(=O)Nc3cccc(OC)c3)nc2s1	-2	1%[46.1 µM]	11%[46.1 µM]	1
CCc1ccc(C(=O)OCC(=O)NC2CCCC2)cc1	45	15%	?	30*
O=C(Nc1ccccc1)c1ccc(CN2CCc3ccccc3C2)cc1	54	?	-3%[46.1 µM]	27*
COc1ccc(C(=O)COc2nc(C)cc(C)c2C#N)cc1	-3	?	-4%	-4
CC(Nc1ccnc2cc(Cl)ccc12)c1ccc(S(N)(=O)=O)cc1 (stereo unspecified)	-15	-2%[46.1 µM]	?	6
COc1ccc(CNCCc2c(C)[nH]c3ccc(OC(F)(F)F)cc23)c(OC)c1	-20	6.3µM*	?	-5
COc1ccccc1NC(=O)Nc1nc(CC(=O)N2CCN(c3ccccc3)CC2)cs1	/	7%[46.1 µM]	?	/
Cc1onc(-c2ccccc2Cl)c1C(=O)Nc1nnc(-c2ccc(Cl)cc2Cl)s1	-4	/	/	-2
Cc1ccc(NC(=O)c2cc3nc(-c4ccccc4)cc(-c4ccccc4)n3n2)cc1	/	/	2%[46.1 µM]	/
CCOC(=O)c1c(NCc2ccc3c(c2)OCO3)c2ccccc2[nH]c1=O	10	?	11%	19*
